Numbering of substitutions follows the chain as printed.

Holding throughout (experiment): yeast three-hybrid, YBZ-1, SC-Leu-His + 0.5 mM 3-AT, 4 days
Conditions in all cases: tags: N-Gal4 AD-HA kept; label: inside an RPR1-promoter hybrid RNA with tandem MS2 sites; ssRNA

In one assay the target is T1, PUM1 PUF domain R6-RYG (Homo sapiens, UniProt Q14671 828-1176, N1043R;Q1047G).
T1 sequence: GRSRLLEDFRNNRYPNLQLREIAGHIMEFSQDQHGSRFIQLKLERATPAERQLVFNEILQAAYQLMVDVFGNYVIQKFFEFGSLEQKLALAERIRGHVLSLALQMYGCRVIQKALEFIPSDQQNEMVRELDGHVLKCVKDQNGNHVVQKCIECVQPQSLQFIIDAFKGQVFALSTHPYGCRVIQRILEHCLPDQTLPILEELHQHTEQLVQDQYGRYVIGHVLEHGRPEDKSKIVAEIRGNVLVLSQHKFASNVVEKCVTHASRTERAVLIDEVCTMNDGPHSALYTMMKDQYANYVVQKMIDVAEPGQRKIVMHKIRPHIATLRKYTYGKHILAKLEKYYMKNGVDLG
In outline:
(§1)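 Matching RNA elements and Pumilio-1 PUF domain libraries, randomized at the three base-contacting residues of every repeat, were co-expressed from a centromeric plasmid in strain YBZ-1 (LexA–MS2 coat fusion, HIS3 reporter). The repeat regions were PCR-amplified and Illumina-sequenced from cells grown four days on SC-Leu (input) or SC-Leu-His + 0.5 mM 3-AT (selection). The interaction score is the log change in variant frequency from input to selection. It is computed in log2, with a pseudocount of 1 for absent variants.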

The next assay addresses T2, PUM1 PUF domain R6-AWV (Homo sapiens, UniProt Q14671 828-1176, N1043A;Y1044W;Q1047V).
T2 sequence: T1 sequence with R216A, Y217W, G220V
The gist of the method:
as §1

The target of assay [1] is T3, PUM1 PUF domain R1-QFR R2-VFQ R6-SWD (Homo sapiens, UniProt Q14671 828-1176, S863Q;R864F;Q867R;N899V;Y900F;N1043S;Y1044W;Q1047D).
T3 sequence: T1 sequence with S36Q, R37F, Q40R, N72V, Y73F, R216S, Y217W, G220D
In outline: as §1

The target of a further assay is PUM1 PUF domain R4-GHW (Homo sapiens, UniProt Q14671 828-1176, N971G;Q975W). In outline:
as §1

A further assay deals with PUM1 PUF domain R4-CMN (Homo sapiens, UniProt Q14671 828-1176, N971C;H972M;Q975N). In outline:
as §1

Another assay deals with PUM1 PUF domain R8-RRY (Homo sapiens, UniProt Q14671 828-1176, N1122R;Y1123R;Q1126Y). The gist of the method: as §1
In the next assay the target is PUM1 PUF domain R4-WGV (Homo sapiens, UniProt Q14671 828-1176, N971W;H972G;Q975V). In outline:
as §1

The next assay has as its target T4, PUM1 PUF domain R6-DWG (Homo sapiens, UniProt Q14671 828-1176, N1043D;Y1044W;Q1047G).
T4 sequence: T1 sequence with R216D, Y217W
The gist of the method: as §1

The target of the next assay is PUM1 PUF domain R2-KLV (Homo sapiens, UniProt Q14671 828-1176, N899K;Y900L;Q903V). The gist of the method:
as §1

The next assay deals with PUM1 PUF domain R7-LYW (Homo sapiens, UniProt Q14671 828-1176, S1079L;N1080Y;E1083W). In outline: as §1

“GGCUAGAACUAGUGGAUCCCCCGGCGCCCGGCGGCUCGAGCCCGGGUAAGUGAAAAUAGUCUGCAUGCCGCCGGGCGCCAUGCCUGCAGGUCGACUCUAGAAAACAUG”: the binding signal with PUM1 PUF domain R6-RYG was 0.78 log2 enrichment (interaction score); with PUM1 PUF domain R6-AWV, 2.78 log2 enrichment (interaction score).
As for “GGCUAGAACUAGUGGAUCCCCCGGCGCCCGGCGGCUCGAGCCCGGGUAAGUGGAAAACGUCUGCAUGCCGCCGGGCGCCAUGCCUGCAGGUCGACUCUAGAAAACAUG”, in [1], the binding signal is 5 log2 enrichment (interaction score).
Turning to “GGCUAGAACUAGUGGAUCCCCCGGCGCCCGGCGGCUCGAGCCCGGGUAAGUGUAAAUAGUCUGCAUGCCGCCGGGCGCCAUGCCUGCAGGUCGACUCUAGAAAACAUG”, the binding signal with PUM1 PUF domain R4-GHW was 5.62 log2 enrichment (interaction score); with PUM1 PUF domain R4-CMN it was 3.59 log2 enrichment (interaction score); in the assay with PUM1 PUF domain R6-RYG it was 2.84 log2 enrichment (interaction score); with PUM1 PUF domain R8-RRY, 0.87 log2 enrichment (interaction score); with PUM1 PUF domain R4-WGV, 3.11 log2 enrichment (interaction score); with PUM1 PUF domain R6-DWG, 4.07 log2 enrichment (interaction score).
Consider “GGCUAGAACUAGUGGAUCCCCCGGCGCCCGGCGGCUCGAGCCCGGGUAAGCGUAAAUAGUCUGCAUGCCGCCGGGCGCCAUGCCUGCAGGUCGACUCUAGAAAACAUG”, for which the binding signal with PUM1 PUF domain R8-RRY is 2.72 log2 enrichment (interaction score).
For the sequence “GGCUAGAACUAGUGGAUCCCCCGGCGCCCGGCGGCUCGAGCCCGGGUAAGUGUAAAGAGUCUGCAUGCCGCCGGGCGCCAUGCCUGCAGGUCGACUCUAGAAAACAUG”, the binding signal with PUM1 PUF domain R2-KLV is 6.33 log2 enrichment (interaction score).
For the sequence “GGCUAGAACUAGUGGAUCCCCCGGCGCCCGGCGGCUCGAGCCCGGGUAAGUGUAUAUAGUCUGCAUGCCGCCGGGCGCCAUGCCUGCAGGUCGACUCUAGAAAACAUG”, the values for the binding signal with PUM1 PUF domain R4-GHW and with PUM1 PUF domain R4-WGV were 4.35 log2 enrichment (interaction score) and 3.61 log2 enrichment (interaction score), respectively.
Turning to “GGCUAGAACUAGUGGAUCCCCCGGCGCCCGGCGGCUCGAGCCCGGGUAAGUGUACAUAGUCUGCAUGCCGCCGGGCGCCAUGCCUGCAGGUCGACUCUAGAAAACAUG”, the values for the binding signal with PUM1 PUF domain R4-GHW and with PUM1 PUF domain R4-WGV were 4.34 log2 enrichment (interaction score) and 3.2 log2 enrichment (interaction score), respectively.
On to “GGCUAGAACUAGUGGAUCCCCCGGCGCCCGGCGGCUCGAGCCCGGGUAAGUUUAAAUAGUCUGCAUGCCGCCGGGCGCCAUGCCUGCAGGUCGACUCUAGAAAACAUG”, for which, in the assay with PUM1 PUF domain R7-LYW, the binding signal was 4.45 log2 enrichment (interaction score).

The record behind these values is paper PMC8384837, “Expanding the binding specificity for RNA recognition by a PUF domain”.
